Screens from PubChem BioAssay.
This excerpt belongs to a sample that is enriched for hits.
p53null 32C kill: selectivity test: cytotoxicity in p53 null cells, permissive temperature. H1299-neo p53 null cells, ATP luminescence, 24 h, 32C. Potency, µM (doses to about 46.1 µM), for inactives: top-dose activity change, negative = cytotoxicity, most hits filed as cytotoxic. 55,000 compounds, 0.62% hits. AID 903;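 further: potency means the concentration at half of the fitted maximal effect; 0% = DMSO only and -100% = full killing by 100 µM tamoxifen; nearly all actives have a fitted effect of over 55% in size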
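ATP-content luminescence in p53-null H1299-neo cells after 24 h compound exposure (up to 46 uM) at 32C permissive temperature; 0% and 100% killing set by DMSO and 100 uM tamoxifen; Hill-equation AC50.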
SKOV3 invasion: inhibitors of ovarian cancer cell adhesion and invasion in omental model | SKOV3ip1-GFP adhesion/invasion on 3D omental model, fluorescence | Potency, µM (top dose mostly 45.8 µM), inactives show at the highest dose activity change, negative = inhibition, usual class: inhibitors | 46,000 compounds, 0.1% hits;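 further: potency means the concentration at half of the fitted maximal effect; plate controls were DMSO wells for no effect and tomatine positive control wells for full effect; nearly all actives have a fitted effect of over 65% in size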
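Adhesion/invasion was scored as fixed GFP-labeled SKOV3ip1 cell counts (488/509 nm), normalized to DMSO and tomatine controls. Cancer cells in serum-free medium, with four compound doses (0.36-46 umol/L), sat 2 hr at RT then 16 hr at 37 C on a 48 hr fibroblast/mesothelial/ECM culture.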
NTMT1 inh: NTMT1 methyltransferase inhibition; Q9BV86; NTMT1 MTase-Glo SAH luminescence, purified enzyme; Potency, µM (series often up to 114 µM), for inactives: at the highest dose activity change, negative = inhibition, hits mostly inhibitors; 59,000 compounds, 2.5% hits;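 further: potency means the concentration at half of the fitted maximal effect; plate controls were DMSO vehicle for no effect and no enzyme for full effect; nearly all actives have a fitted effect of over 65% in size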
p53null 39C kill: kills p53 null cells at the nonpermissive temperature. Potency, µM (titrated, usually from 46.1 µM), for the others: at the highest dose activity, negative = cell killing, hits mostly cytotoxic. AID 904. H1299 p53-null (neo) cells, 39C, ATPlite viability, 24 h. 55,000 compounds, 0.97% hits;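 further: potency means the concentration at half of the fitted maximal effect; 0% = DMSO only and -100% = full killing by 100 µM tamoxifen; nearly all actives have a fitted effect of over 50% in size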
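Following overnight plating at 37C (600 cells/well), H1299-neo or H1299-p53A138V cells are dosed up to 46 uM. Incubation lasts 24 hr at 39C before ATP detection.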
Sfp PPTase inh: inhibits purified B. subtilis Sfp PPTase | 230 compounds, 78% hits | purified Sfp PPTase enzyme activity, qHTS | Potency, µM (top dose mostly 114 µM), for inactives: top-dose activity change, negative = inhibition, hits mostly inhibitors | shares compounds with NTMT1 inh | AID 540350
HM489 growth: Sfp PPTase inhibitors: growth inhibition of B. subtilis HM489; B. subtilis HM489 (acpS-) growth, BacTiter-Glo, 5 h; shares compounds with NTMT1 inh; 220 compounds, 50% hits; Potency, µM (highest dose often 114 µM), for inactives: at the top dose activity change, negative = inhibition, actives largely listed as inhibitors; AID 540353
Sfp PPTase gel: Sfp PPTase inhibition, gel-based detection; shares compounds with NTMT1 inh; purified Sfp PPTase, gel-based product detection; Potency, µM (series often up to 250 µM), inactives show at the top dose activity change, negative = inhibition, hits mostly inhibitors; 220 compounds, 54% hits; AID 540355
Sfp inh SAR2: Sfp phosphopantetheinyl transferase inhibition, SAR round 2; shares compounds with NTMT1 inh; purified Sfp enzyme, PPTase activity, qHTS; Potency, µM (series often up to 57.1 µM), without a hit: at the top dose activity change, negative = inhibition, hits mostly inhibitors; 230 compounds, 87% hits; AID 602370
HSD17B4 counter: counter-screen for HPGD inhibitors: human HSD17B4 inhibition | purified HSD17B4, estradiol/NAD+, NADH fluorescence | 230 compounds, 10% hits | shares compounds with NTMT1 inh | Potency, µM (series often up to 57.1 µM), without a hit: top-dose activity change, negative = inhibition, usual class: inhibitors
Target sequence (P51659 whole entry, looked up): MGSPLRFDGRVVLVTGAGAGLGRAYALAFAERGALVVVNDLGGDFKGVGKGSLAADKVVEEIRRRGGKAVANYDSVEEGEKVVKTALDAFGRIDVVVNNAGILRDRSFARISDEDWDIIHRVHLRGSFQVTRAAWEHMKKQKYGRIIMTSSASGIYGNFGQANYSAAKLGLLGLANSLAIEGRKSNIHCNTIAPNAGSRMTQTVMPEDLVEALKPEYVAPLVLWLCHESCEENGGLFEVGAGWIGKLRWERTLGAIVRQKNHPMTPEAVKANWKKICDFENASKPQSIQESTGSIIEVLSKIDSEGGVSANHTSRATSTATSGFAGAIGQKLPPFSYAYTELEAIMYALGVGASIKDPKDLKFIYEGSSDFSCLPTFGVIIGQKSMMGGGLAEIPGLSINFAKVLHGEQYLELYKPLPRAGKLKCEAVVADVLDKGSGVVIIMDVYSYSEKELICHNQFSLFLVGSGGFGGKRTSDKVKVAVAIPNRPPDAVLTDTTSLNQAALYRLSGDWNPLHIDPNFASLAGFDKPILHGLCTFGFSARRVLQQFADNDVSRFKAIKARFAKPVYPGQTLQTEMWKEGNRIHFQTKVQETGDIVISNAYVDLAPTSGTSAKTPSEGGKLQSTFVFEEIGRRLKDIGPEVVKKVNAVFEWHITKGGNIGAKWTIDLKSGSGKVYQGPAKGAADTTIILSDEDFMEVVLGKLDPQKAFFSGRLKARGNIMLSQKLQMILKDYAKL
ALDH1A1 counter: counter-screen for HPGD inhibitors: human ALDH1A1 inhibition; shares compounds with NTMT1 inh; recombinant ALDH1A1, NADH fluorescence, propionaldehyde/NAD+; Potency, µM (highest dose often 57.1 µM), inactives show at the highest dose activity change, negative = inhibition, actives largely listed as inhibitors; 230 compounds, 93% hits
An asterisk follows results filed as active; [ ] = remark or other dose. The call rests on the fitted dose curve; in most records, active means well fitted curve in the direction sought with a large enough effect; inconclusive means small, poorly fitted or top-dose-only effect, or another doubt; inactive means no such curve, though single readings can be large; an effect the other way counts as inactive or inconclusive.

Screening Cc1ccnc(NC(=S)NC2CN(c3cccc(C(F)(F)F)c3)C2)c1 returned NTMT1 inh -2.4%[57.5 µM], Sfp PPTase inh inconclusive, HM489 growth 37.3µM*, Sfp PPTase gel 13.3%, Sfp inh SAR2 inconclusive, HSD17B4 counter 18.3% and ALDH1A1 counter -25.1%.
Screening Cc1c(C(=O)OCC2CC2)[nH]c2c1C(=O)CC(c1ccco1)C2 (stereo not drawn) returned NTMT1 inh -19.9%.
Cc1cc(C)nc(NC(=S)N2CCN(c3ccsc3)CC2)c1 was read as Sfp PPTase inh 5.91µM*, HM489 growth inconclusive, Sfp PPTase gel -77.1%, Sfp inh SAR2 8.13µM*, HSD17B4 counter inconclusive and ALDH1A1 counter 21.5µM*.
For CS(=O)(=O)c1ccc(C(=O)OCC(=O)N2CCC(Cc3ccccc3)CC2)cc1[N+](=O)[O-] the results were NTMT1 inh 2.6%.
`Cc1ccc(N2C(=O)N(Cc3cccc(Cl)c3)c3ccccc3S2(=O)=O)cc1` gave p53null 32C kill 1.4%, SKOV3 invasion 19.3%, NTMT1 inh -24.8% and p53null 39C kill 25.4%.
CC(=O)Nc1sc2c(c1-c1cccnc1)CCNC2 was read as NTMT1 inh 21.6%.
For Cc1cc(C)nc(NC(=S)N2CCN(c3ncnc4sccc34)CC2)c1 the results were NTMT1 inh -21.5%[57.5 µM], Sfp PPTase inh 5.91µM*, HM489 growth inconclusive, Sfp PPTase gel 39.8µM*, Sfp inh SAR2 1.82µM*, HSD17B4 counter -23.7% and ALDH1A1 counter 9.61µM*.
Screening COc1cc(C2N=C(N)Nc3nc4ccccc4n32)ccc1OCCC(C)C (stereo not drawn) returned SKOV3 invasion inactive and NTMT1 inh -6.3%.
For Cc1cc(C)nc(NC(=S)N2CCN(c3cc(Cl)c(Cl)c(Cl)c3)CC2)c1 the results were NTMT1 inh inconclusive, Sfp PPTase inh 1.48µM*, HM489 growth 7.7%, Sfp PPTase gel 10µM*, Sfp inh SAR2 0.36µM*, HSD17B4 counter -7.6% and ALDH1A1 counter 6.07µM*.
For Cc1cc(C)nc(NC(=S)N2CCN(c3cc(C#N)cc(C#N)c3)CC2)c1 the results were NTMT1 inh inconclusive, Sfp PPTase inh 2.35µM*, HM489 growth 92.7%, Sfp PPTase gel -73.2%, Sfp inh SAR2 0.65µM*, HSD17B4 counter -13.0% and ALDH1A1 counter 17.1µM*.
Screening Cc1cc(C)nc(NC(=S)N2CCN(c3cc(F)cc(F)c3)CC2)c1 returned Sfp PPTase inh 6.63µM*, HM489 growth 37.3µM*, Sfp PPTase gel 10µM* and Sfp inh SAR2 1.29µM*.
For COc1ccc(-c2nc(CSc3nc4ncccc4[nH]3)c(C)o2)cc1OC the results were p53null 32C kill -18.9%, SKOV3 invasion inactive, NTMT1 inh -6.4% and p53null 39C kill -17.9%.
`CC(C)C1CCC(C(=O)Nc2ccc(S(=O)(=O)Nc3nccs3)cc2)CC1` (stereo not drawn) gave NTMT1 inh 10.6%.
